Assay outcomes (PubChem BioAssay)
IL-1B inflam inh: blocks inflammasome-driven IL-1 beta release | 4.7% of 360,000 active | activity change, % at 57.5 µM | THP-1 LPS/ATP IL-1B secretion, AlphaLISA, 16 h; active compounds read low; in the data active = activity change below about -50%; inconclusive = mostly about -30% to -49%
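Secreted IL-1B measured by AlphaLISA bead assay after 16 h compound exposure of THP-1 cells; compounds (final up to 57.5 uM) added 1 h before LPS (250 ng/mL) and ATP (1.25 mM) stimulation; lower signal means less secretion.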
TDP1 cell CPT: growth inhibition of DT40 Tdp1-/-;hTDP1 cells with camptothecin (screen for TDP1 inhibitors); Potency, µM (highest dose often 46.2 µM), inactives show at the highest dose activity change, negative = growth inhibition, hits mostly inhibitors; AID 686979; chicken DT40 Tdp1-/-;hTDP1 cells + 20 nM CPT, ATP luminescence, 48 h; 12% of 420,000 active; also: potency is read from the fitted curve at half-maximal effect; nearly all actives have a fitted effect of over 55% in size
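Cell growth measured by CellTiter-Glo luminescence after a minimum 48 h, 37 C compound exposure with 20 nM CPT in Tdp1-knockout DT40 cells stably expressing hTDP1, seeded 400/well; qHTS titration format.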
TDP1 cell noCPT: qHTS for Inhibitors of human tyrosyl-DNA phosphodiesterase 1 (TDP1): qHTS in cells in absence of CPT; DT40 Tdp1-/- hTDP1 cells, no CPT, ATP luminescence, 48 h; Potency, µM (titrated, usually from 46.2 µM), for the others: at the highest dose activity change, negative = growth inhibition, most hits filed as inhibitors; 15% of 420,000 active; AID 686978, 2013; also: potency is read from the fitted curve at half-maximal effect; nearly all actives have a fitted effect of over 55% in size
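Chicken DT40 Tdp1-/- cells complemented with human TDP1, screened without camptothecin (DMSO vehicle only), 400 cells/well. Compounds pin-transferred, cells incubated at 37 °C for at least 48 hr. Growth read as ATP-dependent luminescence (CellTiter-Glo, 30 min at RT).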
HT1080 IDH1KD tx: toxicity to HT-1080 IDH1 knockdown cells (counter line) | Potency, µM (titrated, usually from 46.1 µM), inactives show top-dose activity, negative = toxicity, actives largely listed as cytotoxic | HT-1080 IDH1 knockdown viability, ATP luminescence, 48 h | 2% of 360,000 active;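 also: potency is read from the fitted curve at half-maximal effect; 0% = DMSO wells and -100% = cell-free medium wells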
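Luminescent ATP read-out (CellTiter-Glo, 10 min at room temperature) after 48 h compound exposure at 37 °C gave viability of IDH1-knockdown HT-1080 cells. Activity was normalised to DMSO and cell-free wells, then fitted as concentration-response curves.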
HT1080-NT tox: kills 2HG-producing HT-1080-NT fibrosarcoma cells | HT-1080-NT fibrosarcoma viability, CellTiter-Glo ATP luminescence, 48 h | Potency, µM (highest dose often 46.1 µM), for inactives: at the highest dose activity, negative = less viability, actives largely listed as cytotoxic | 1.6% of 360,000 active | AID 686970;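 also: NT is the 2HG producing partner of a matched IDH1 knockdown line; potency is read from the fitted curve at half-maximal effect; 0% = DMSO-treated cells and -100% = media-only wells without cells; nearly all actives have a fitted effect of over 55% in size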
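750 cells/well, RPMI + 5% FBS; 2 h settle, compound pin-transfer, 48 h at 37 degrees C. CellTiter-Glo 10 min RT, luminescence. Normalized to DMSO and media-only wells.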
Numbers without * were called inactive; ? = inconclusive; · = no result given; ! = a repeat was not active; [ ] = another dose, or the depositor's remark. Compounds with a hit are over-represented: about 19% of the library has one in this group of screens. Unless noted, calls follow the shape of the dose curve; as a rule, active = well fitted curve in the direction sought with a large enough effect; inconclusive = small, poorly fitted or top-dose-only effect, or another doubt; inactive = no such curve, though single readings can be large; an effect the other way counts as inactive or inconclusive. Unless noted, % is scaled to controls: 0 for no effect and ±100 for the full control effect.

SMILES | IL-1B inflam inh | TDP1 cell CPT | TDP1 cell noCPT | HT1080 IDH1KD tx | HT1080-NT tox
COc1ccccc1OCCCCCNCCO | -2.4 | -14.4% | -8.6% | 19.7%[9.24 µM] | -13.8%
COc1cc(NC(=O)N2CCC3(CC2)Nc2ccccc2-n2cccc23)cc(OC)c1OC | · | 20.6µM* | ? | · | ·
O=C(CSc1nccn1-c1cccc(Cl)c1)NC1CCCC1 | -1.0 | -23.3% | 20.6µM* | 15.7% | 9.7%
Cc1ccccc1NC(=O)COC(=O)c1ccc(S(C)(=O)=O)c([N+](=O)[O-])c1 | -95.8* | 2.51µM* | 3.98µM* | 10.3µM* | ?
O=S(=O)(Nc1nc2ccccc2nc1Nc1ccc2c(c1)OCCO2)c1cccs1 | -15.5 | -1.3% | -3.2% | 9.0% | -11.4%
CCCNC(=O)C1(C)CCN(C(=O)c2cc(C)nn2C(C)(C)C)C1 (configuration not stated) | -12.7 | 1.6% | 1.4% | 15.7% | 20.0%
COC(=O)[C@]1(C)N[C@H](c2ccc(-c3cccc(Cl)c3)cc2)[C@@H]2C(=O)N(C)C(=O)[C@@H]21 | -23.8 | ? | ? | -2.7% | 0.0%
COCc1[nH]nc2c1C(c1ccnc3ccccc13)C(C#N)=C(N)O2 (configuration not stated) | -25.1 | 18.4µM* | 9.2µM* | 7.7% | -2.6%
Cn1cc(C(=O)Nc2ccc(F)c(Cl)c2)cn1 | -6.1 | -16.0% | ? | 18.3% | ?
CCC(=O)N(CCCN(C)C)c1nc(-c2cc(OC)ccc2OC)cs1 | ? | -18.4% | -7.9% | -13.4% | -15.2%
C=CCN1CCc2c(cc(O)c(O)c2Br)[C@@H](c2ccccc2)C1 | 105.7 | ? | 7.31µM* | ? | ?
COc1ccc(NC(=O)[C@H](C)NS(=O)(=O)c2ccc(NC(C)=O)cc2)cc1Cl | -10.7 | 12.3% | 4.2% | 15.2% | 14.3%
CN(C)C(=O)c1ccc(-c2ccc3ncnc(N4CCC(C(=O)O)CC4)c3c2)cc1 | · | -9.5% | -1.6% | · | ·
CCOC(=O)C1CCCN(c2nc(C)nc3c2oc2ccccc23)C1 (configuration not stated) | 8.5 | 14.6µM* | 20.6µM* | ? | ?
O=C(CCNC(=O)c1ccc(Cl)cc1)Nc1ccc(S(=O)(=O)N2CCOCC2)cc1 | 15.8 | ? | -3.9% | -3.0% | -3.0%
O=C(CCc1ccccc1)Nc1ccc(F)cc1F | -22.3 | 3.8% | -5.0% | 2.8% | 11.2%
CN(C)/C=C/C1=CC(=O)CC(C)(C)C1 | ? | -2.3% | -23.8% | 20.6µM* | -29.4%
OC[C@@H]1CN(Cc2ccc(F)cc2)C[C@H](n2cnc3c(N4CCOCC4)ncnc32)O1 | 20.3 | -6.2% | -0.8% | 9.6% | 9.9%
CSc1nsc(SC)c1C(=O)N1CCN(S(=O)(=O)c2ccc(C)cc2)C1C (configuration not stated) | 13.3 | ? | 23.1µM* | 1.1% | -2.5%
Cc1ccccc1CNC(=O)c1nn(-c2ccccc2F)nc1CO | · | -1.4% | -3.2% | · | ·
Cc1c(C(=O)N(C)c2cccc(C(F)(F)F)c2)sc2nc3n(c(=O)c12)CCCCC3 | · | ? | 14.6µM* | · | ·
CCOC(=O)C(Cc1ccc(O)c([N+](=O)[O-])c1)N1C(=O)c2ccccc2C1=O (configuration not stated) | 9.6 | ? | ? | 2.8% | 9.5%
CCN1C=C(Cc2ccc(F)cc2)C2=C(C1)C(c1ccc(F)cc1)C(C#N)=C(N)O2 (configuration not stated) | -103.5* | ? | 16.4µM* | -1.5%[9.24 µM] | ?
Cc1ccc(S(=O)(=O)NCc2ccccc2)s1 | 10.6 | -11.0% | -1.4% | -4.1% | -1.6%
O=C(CN1C(=O)C(=O)N(CCC2=CCCCC2)C1=O)Nc1ccc(F)cc1F | 14.8 | ? | 4.2% | 0.8% | -1.0%
CCOc1ccc(/C=N/NC(=O)c2[nH]c3ccc(C)cc3c2C)cc1 | -24.3 | -10.3% | -26.8% | -12.4% | -7.1%
COc1ccc(CNC(=O)c2c(C)oc3c2C(=O)c2ccccc2C3=O)cc1 | 37.2 | 8.2µM* | 10.3µM* | -9.8% | ?
O=C(Nc1ccccc1)[C@@H]1CC=C[C@@H]2CCN(Cc3ccccc3)C(=O)[C@@H]21 | -6.9 | ? | 22.4µM*! | 14.6% | 0.1%
